# Results filed as inconclusive are left out. Calls of active or inactive are those of the source. How the source made its calls, unless noted: active means hit-call score of the fitted dose curve at least 0.9, where 1 is the maximum; inactive means score below 0.9.
# Legend:
# [1] = ACEA_ER_80hr: ACEA Biosciences xCELLigence Real-Time Cell Analysis on Estrogen Receptor Agonism for Proliferation (AID 2282667; active means hit-call score of the fitted dose curve at least 0.9, where 1 is the maximum); details: T47D proliferation, impedance (xCELLigence), 80 h
# Procedure, shortened: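 Impedance readout (RT-CES) of T47D proliferation at 80 h post-dose; gain of signal vs DMSO baseline. Compounds: 8 conc, 1:4 serial, top 100 uM final, ≤0.5% DMSO; biological duplicate.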
# [2] = ATG_CRE_CIS: Attagene CIS-FACTORIAL HepG2 Assay for human cAMP Responsive Element (CRE) binding protein 3 (AID 2282926); details: HepG2 CRE cis-reporter, Attagene multiplexed mRNA; actives raise or lower the signal
# Procedure, shortened: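 Readout: fluorescently labelled reporter transcripts resolved by capillary electrophoresis after RT-PCR, taken 24 h post-dosing in transfected HepG2. Endogenous transcription factor activity drives each cis-element reporter; gain or loss of signal fitted relative to DMSO control.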
# [3] = target: CCAAT/enhancer-binding protein beta (Homo sapiens) (UniProt P17676); test: ATG_C_EBP_CIS: Attagene CIS-FACTORIAL HepG2 Assay for human CCAAT/Enhancer Binding Protein (C/EBP) beta (AID 2282927); details: HepG2 Attagene cis-factorial transcription factor reporter; actives raise or lower the signal
# Procedure, shortened: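 Following a 24 h incubation with test chemical, transfected HepG2 cells yielded RNA whose reporter transcripts were quantified by RT-PCR and fluorescent capillary electrophoresis, with DMSO serving as baseline for bidirectional fitting.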
# [4] = ATG_CMV_CIS: Attagene CIS-FACTORIAL HepG2 Assay for human CMV (Internal Marker) (AID 2282928); details: HepG2 CMV promoter reporter, transcription factor profiling; actives raise or lower the signal;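 further: endpoint acts as a background internal control marker rather than a target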
# Procedure, shortened: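 Reporter transcripts from transfected HepG2 cells are isolated after 24 h of chemical dosing, reverse-transcribed and amplified. Fragments labeled with 6-FAM are cut with HpaI and quantified by capillary electrophoresis; DMSO defines baseline.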
# [5] = target: Aryl hydrocarbon receptor (Homo sapiens) (UniProt P35869); test: ATG_Ahr_CIS: Attagene CIS-FACTORIAL HepG2 Assay for human Aryl Hydrocarbon Receptor (Ahr) (AID 2282930); details: HepG2 AhR cis-factorial reporter transcription; actives raise or lower the signal
# Procedure, shortened: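 Values derive from bidirectional fitting against DMSO negative control. Underlying signal: cis-element reporter mRNA in transiently transfected HepG2, harvested 24 h post-dose and measured by RT-PCR plus capillary electrophoresis.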
# [6] = ATG_AP_1_CIS: Attagene CIS-FACTORIAL HepG2 Assay for human Activator Protein 1 (AP-1) (AID 2282931); details: HepG2 Attagene cis-factorial AP-1 reporter mRNA; actives raise or lower the signal
# Procedure, shortened: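 Cis-regulated reporter units transiently expressed in HepG2 report endogenous transcription-factor activity. Signal: reporter mRNA at 24 h, via RT-PCR and fluorescent capillary electrophoresis. Endpoint derived by bidirectional fitting, DMSO as negative control.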
# [7] = ATG_AP_2_CIS: Attagene CIS-FACTORIAL HepG2 Assay for human Activator Protein 2 (AP-2) (AID 2282932); details: HepG2 AP-2 cis-reporter, Attagene transcription factor profiling; actives raise or lower the signal
# Procedure, shortened: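 Cells (HepG2) transfected with promoter-driven reporter constructs, treated 24 h. Total RNA reverse-transcribed, reporter cDNA PCR-amplified, FAM-labelled by primer extension, digested, resolved by capillary electrophoresis. Activity fitted both directions versus DMSO.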
# [8] = target: Retinoic acid receptor alpha (Homo sapiens) (UniProt P10276); test: ATG_DR5_RAR_CIS: Attagene CIS-FACTORIAL HepG2 Assay for human Retinoic Acid Receptor Alpha (RARE), DR5 submotif (AID 2282934); details: HepG2 Attagene cis-factorial RARE DR5 reporter, mRNA; actives raise or lower the signal;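 on AC50: reporter responds to endogenous RAR alpha beta and gamma in HepG2 not RARA alone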
# Procedure, shortened: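 Endpoint fitted in both directions relative to DMSO as negative control. It reflects DR5 cis-element reporter mRNA induction in transiently transfected HepG2 cells, measured 24 h after dosing through RT-PCR and fluorescent capillary electrophoresis.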
# [9] = target: Transcription factor E2F1 (Homo sapiens) (UniProt Q01094); test: ATG_E2F_CIS: Attagene CIS-FACTORIAL HepG2 Assay for human E2F Transcription Factor 1 (AID 2282935); details: HepG2 Attagene cis-reporter, E2F reporter RNA transcripts; actives raise or lower the signal
# Procedure, shortened: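 First, HepG2 cells were transfected with reporter transcription units. Next, they were dosed for 24 h. Then RNA was isolated, converted to cDNA, PCR-amplified, FAM-labeled, HpaI-digested and analyzed by capillary electrophoresis.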
# [10] = ATG_E_Box_CIS: Attagene CIS-FACTORIAL HepG2 Assay for human Enhancer Box (E-box) (AID 2282936); details: HepG2 E-box cis-reporter transcription, actives raise or lower the signal
# Procedure, shortened: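 Endogenous transcription factor activity was sensed in human HepG2 liver cells through transfected cis-promoter reporter units. After 24 h of dosing, total RNA was reverse-transcribed and reporter cDNA resolved by capillary electrophoresis.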
# [11] = ATG_M_61_CIS: Attagene CIS-FACTORIAL HepG2 Assay for M61 Transcription Factor (Internal Marker) (AID 2282937); details: HepG2 Attagene CIS-FACTORIAL M61 internal marker reporter; actives raise or lower the signal
# Procedure, shortened: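 Background-control endpoint: HepG2 cells with cis-regulated reporter constructs, 24 h exposure, reporter mRNA detected via fluorescent primer extension and capillary electrophoresis; values from bidirectional fitting with DMSO baseline.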
# [12] = ATG_M_19_CIS: Attagene CIS-FACTORIAL HepG2 Assay for M19 Transcription Factor (Internal Marker) (AID 2282939); details: HepG2 Attagene CIS-FACTORIAL M19 internal marker reporter; actives raise or lower the signal
# Procedure, shortened: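 HepG2, MRTU transient transfection, 24 h dosing. Total RNA → RT-PCR → 6-FAM primer extension → HpaI digest → CE fluorescence. Bidirectional curve fit, DMSO negative control.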
# [13] = ATG_ERE_CIS: Attagene CIS-FACTORIAL HepG2 Assay for Estrogen Response Element (ERE) (AID 2282940); details: HepG2 ERE cis-reporter, Attagene RNA transcript; actives raise or lower the signal
# Procedure, shortened: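 After a 24 h chemical treatment, RNA from reporter-transfected HepG2 cells is reverse-transcribed, PCR-amplified and fluorescently labelled. Fragments separated by capillary electrophoresis give reporter signal; DMSO serves as negative control.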
# [14] = ATG_Ets_CIS: Attagene CIS-FACTORIAL HepG2 Assay for human Erythroblast Transformation Specific (ETS) (AID 2282941); details: HepG2 ETS cis-reporter transcription, actives raise or lower the signal
# Procedure, shortened: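 Bidirectional fit versus DMSO of reporter mRNA signal, detected by RT-PCR and capillary electrophoresis in HepG2 cells transiently transfected with cis-element reporters and dosed 24 h.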
# [15] = target: Hepatocyte nuclear factor 3-beta (Homo sapiens) (UniProt Q9Y261); test: ATG_FoxA2_CIS: Attagene CIS-FACTORIAL HepG2 Assay for human Forkhead box A2 (FOXA2) (AID 2282942); details: HepG2 cis-reporter transcription factor activity, 24 h; actives raise or lower the signal
# Procedure, shortened: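 Measured: reporter mRNA induction or loss in HepG2 transiently carrying multiple cis-regulated reporter units, 24 h after dosing. Quantified by RT-PCR plus capillary electrophoresis, normalised to DMSO.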
# [16] = ATG_GATA_CIS: Attagene CIS-FACTORIAL HepG2 Assay for human GATA Binding Protein (AID 2282944); details: HepG2 GATA cis-element reporter, Attagene multiplex mRNA; actives raise or lower the signal
# Procedure, shortened: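 Cells: HepG2, transiently transfected with cis-regulated reporter transcription units. Exposure: 24 h. Detection: RT-PCR plus capillary electrophoresis of FAM-labeled fragments. Analysis: bidirectional, DMSO as baseline.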
# [17] = ATG_DR4_LXR_CIS: Attagene CIS-FACTORIAL HepG2 Assay for human Liver X Receptor (LXR), DR4 submotif (AID 2282929); details: HepG2 Attagene DR4 cis-reporter, mRNA transcription; actives raise or lower the signal
# Procedure, shortened: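 DR4 cis-reporter in HepG2, 24 h exposure. Detection: RT-PCR, 6-FAM labelling, CE fragment analysis. Endpoint fitted bidirectionally, DMSO = baseline.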
# [18] = ATG_BRE_CIS: Attagene CIS-FACTORIAL HepG2 Assay for human Bone Morphogenetic Protein (BMP) Response Element (BRE) (AID 2282933); details: HepG2 BMP response element reporter, Attagene transcription factor profiling; actives raise or lower the signal
# Procedure, shortened: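 Fluorescence-labelled reporter cDNA fragments, separated by capillary electrophoresis, gave the signal for this component of a 52-readout multiplex. HepG2 cells were transfected, exposed to chemicals for 24 h, and compared with DMSO using bidirectional fitting.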
# [19] = ATG_EGR_CIS: Attagene CIS-FACTORIAL HepG2 Assay for human Early Growth Response 1 (EGR1) (AID 2282938); details: HepG2 Attagene CIS-FACTORIAL EGR reporter mRNA; actives raise or lower the signal
# Procedure, shortened: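 Endpoint derived by bidirectional fitting versus DMSO vehicle. Method: cis-promoter reporter units transfected into HepG2, 24 h dosing, RNA isolation, RT-PCR with 6-FAM primer extension and HpaI digestion, then capillary electrophoresis fluorescence detection.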
# [20] = ATG_FoxO_CIS: Attagene CIS-FACTORIAL HepG2 Assay for human Forkhead box O (FoxO) (AID 2282943); details: HepG2 Attagene cis-reporter, FoxO element, mRNA; actives raise or lower the signal
# Procedure, shortened: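 Values reflect reporter mRNA induction or loss in HepG2 cells 24 h post-dosing, fitted bidirectionally with DMSO as negative control and baseline. Detection used RT-PCR and fluorescence capillary electrophoresis.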
# Sequence of Retinoic acid receptor alpha (Homo sapiens) (P10276 whole entry, looked up): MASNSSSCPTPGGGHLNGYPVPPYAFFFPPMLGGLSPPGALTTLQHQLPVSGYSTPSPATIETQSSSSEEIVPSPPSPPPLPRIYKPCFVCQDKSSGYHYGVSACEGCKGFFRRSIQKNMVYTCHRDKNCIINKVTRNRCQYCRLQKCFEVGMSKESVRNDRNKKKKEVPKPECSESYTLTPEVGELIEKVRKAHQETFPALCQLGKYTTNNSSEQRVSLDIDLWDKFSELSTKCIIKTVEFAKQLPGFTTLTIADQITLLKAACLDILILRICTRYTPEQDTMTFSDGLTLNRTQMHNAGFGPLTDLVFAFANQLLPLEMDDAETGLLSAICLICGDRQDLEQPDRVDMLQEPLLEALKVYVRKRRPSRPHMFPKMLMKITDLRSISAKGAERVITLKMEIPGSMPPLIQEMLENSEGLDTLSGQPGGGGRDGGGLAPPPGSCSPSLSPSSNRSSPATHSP
# Sequence of Hepatocyte nuclear factor 3-beta (Homo sapiens) (Q9Y261 whole entry, looked up): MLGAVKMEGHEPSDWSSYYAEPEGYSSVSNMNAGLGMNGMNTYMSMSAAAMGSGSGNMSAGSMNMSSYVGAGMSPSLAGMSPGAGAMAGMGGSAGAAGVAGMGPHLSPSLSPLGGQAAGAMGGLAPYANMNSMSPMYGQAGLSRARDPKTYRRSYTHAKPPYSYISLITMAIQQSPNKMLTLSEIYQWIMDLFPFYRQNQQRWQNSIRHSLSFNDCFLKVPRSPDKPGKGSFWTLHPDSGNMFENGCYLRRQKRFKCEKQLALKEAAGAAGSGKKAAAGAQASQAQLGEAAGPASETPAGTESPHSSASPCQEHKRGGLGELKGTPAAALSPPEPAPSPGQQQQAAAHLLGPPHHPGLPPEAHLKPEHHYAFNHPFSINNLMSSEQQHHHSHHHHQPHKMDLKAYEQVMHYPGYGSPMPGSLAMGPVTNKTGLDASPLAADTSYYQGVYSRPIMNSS
# Sequence of Aryl hydrocarbon receptor (Homo sapiens) (P35869 whole entry, looked up): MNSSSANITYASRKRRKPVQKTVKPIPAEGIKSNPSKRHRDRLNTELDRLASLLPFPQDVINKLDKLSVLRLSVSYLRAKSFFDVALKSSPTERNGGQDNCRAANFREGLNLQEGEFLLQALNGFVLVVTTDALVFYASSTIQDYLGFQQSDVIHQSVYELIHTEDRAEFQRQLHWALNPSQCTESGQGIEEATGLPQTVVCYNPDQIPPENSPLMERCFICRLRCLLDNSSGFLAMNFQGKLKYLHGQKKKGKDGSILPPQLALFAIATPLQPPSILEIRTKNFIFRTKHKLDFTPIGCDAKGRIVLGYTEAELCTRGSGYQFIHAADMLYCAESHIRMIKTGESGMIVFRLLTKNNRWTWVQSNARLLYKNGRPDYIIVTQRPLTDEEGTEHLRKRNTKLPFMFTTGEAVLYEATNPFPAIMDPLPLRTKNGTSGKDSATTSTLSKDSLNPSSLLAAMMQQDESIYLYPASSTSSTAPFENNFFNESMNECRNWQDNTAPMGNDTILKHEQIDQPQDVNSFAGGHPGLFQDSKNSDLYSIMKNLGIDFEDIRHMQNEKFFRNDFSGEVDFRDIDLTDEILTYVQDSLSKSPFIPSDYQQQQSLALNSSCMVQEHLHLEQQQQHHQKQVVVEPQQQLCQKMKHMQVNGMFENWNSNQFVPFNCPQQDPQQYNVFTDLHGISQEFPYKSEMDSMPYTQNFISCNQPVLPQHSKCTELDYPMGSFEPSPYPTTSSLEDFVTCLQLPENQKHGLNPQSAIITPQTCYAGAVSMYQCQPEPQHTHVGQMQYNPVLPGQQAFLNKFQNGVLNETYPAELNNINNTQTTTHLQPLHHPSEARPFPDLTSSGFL
# Sequence of Transcription factor E2F1 (Homo sapiens) (Q01094 whole entry, looked up): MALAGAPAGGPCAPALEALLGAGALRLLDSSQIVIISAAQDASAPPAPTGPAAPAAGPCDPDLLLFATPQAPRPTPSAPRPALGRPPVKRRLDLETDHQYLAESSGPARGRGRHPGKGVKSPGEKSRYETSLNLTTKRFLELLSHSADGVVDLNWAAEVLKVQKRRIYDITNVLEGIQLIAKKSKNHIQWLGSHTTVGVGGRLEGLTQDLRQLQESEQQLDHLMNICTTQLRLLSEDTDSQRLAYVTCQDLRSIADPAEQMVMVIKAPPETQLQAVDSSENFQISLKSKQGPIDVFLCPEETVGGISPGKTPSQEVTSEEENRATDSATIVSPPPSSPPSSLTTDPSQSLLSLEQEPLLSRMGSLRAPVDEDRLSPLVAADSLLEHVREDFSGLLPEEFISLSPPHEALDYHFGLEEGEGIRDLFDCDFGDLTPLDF
# Sequence of CCAAT/enhancer-binding protein beta (Homo sapiens) (P17676 whole entry, looked up): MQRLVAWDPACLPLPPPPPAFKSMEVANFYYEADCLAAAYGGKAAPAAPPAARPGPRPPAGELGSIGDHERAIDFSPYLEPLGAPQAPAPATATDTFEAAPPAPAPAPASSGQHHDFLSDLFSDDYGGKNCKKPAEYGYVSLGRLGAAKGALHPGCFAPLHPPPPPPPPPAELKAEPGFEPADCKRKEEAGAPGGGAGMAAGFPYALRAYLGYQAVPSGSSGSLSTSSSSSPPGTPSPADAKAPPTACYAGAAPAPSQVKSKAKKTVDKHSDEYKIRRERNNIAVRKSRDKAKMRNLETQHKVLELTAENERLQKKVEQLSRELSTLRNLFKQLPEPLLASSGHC
smiles,measurement,setting,value
CC(C)OC(=O)c1ccccc1,outcome,[1],inactive
same,outcome,[2],inactive
same,outcome,[3],inactive
same,outcome,[4],inactive
same,outcome,[5],inactive
same,outcome,[6],inactive
same,outcome,[7],inactive
same,outcome,[8],inactive
same,outcome,[9],inactive
same,outcome,[10],inactive
same,outcome,[11],inactive
same,outcome,[12],inactive
same,outcome,[13],inactive
same,outcome,[14],inactive
same,outcome,[15],inactive
same,outcome,[16],inactive
CCCCCCCC(=O)OCC,outcome,[1],inactive
same,outcome,[2],inactive
same,outcome,[4],inactive
same,outcome,[17],inactive
same,outcome,[5],inactive
same,outcome,[6],inactive
same,outcome,[18],inactive
same,outcome,[8],inactive
same,outcome,[9],inactive
same,outcome,[10],inactive
same,outcome,[11],inactive
same,outcome,[19],inactive
same,outcome,[12],inactive
same,outcome,[13],inactive
same,outcome,[14],inactive
same,outcome,[15],inactive
same,outcome,[20],inactive
same,outcome,[16],inactive
C=CCNCC=C,outcome,[1],inactive
same,outcome,[2],inactive
same,outcome,[4],inactive
same,outcome,[6],inactive
same,outcome,[8],inactive
same,outcome,[9],inactive
same,outcome,[10],inactive
same,outcome,[11],inactive
same,outcome,[19],inactive
same,outcome,[12],inactive
same,outcome,[13],inactive
same,outcome,[14],inactive
same,outcome,[15],inactive
same,outcome,[20],inactive
same,outcome,[16],inactive
CCCCCCCCCC[N+](C)(CCCCCCCCCC)CCC[Si](OC)(OC)OC,outcome,[1],inactive
same,AC50,[2],17.5 µM (active)
same,outcome,[4],inactive
same,outcome,[17],inactive
same,outcome,[5],inactive
same,outcome,[6],inactive
same,AC50,[7],15.3 µM (active)
same,outcome,[18],inactive
same,AC50,[8],16.9 µM (active)
same,outcome,[9],inactive
same,AC50,[10],17.8 µM (active)
same,outcome,[11],inactive
same,AC50,[12],17.8 µM (active)
same,outcome,[13],inactive
same,outcome,[14],inactive
same,AC50,[15],17.7 µM (active)
same,outcome,[20],inactive
same,AC50,[16],14.1 µM (active)

# Source: PubChem BioAssay (EPA / NIEHS)
